Source: PubChem BioAssay AID1159580 (chemical genetic matrix, 2015)
In all, about 5,500 compounds went through this assay and about 2,000 (36%) were called active. Not shown: some 18% with an inconclusive outcome. The list shows a part of the results. A number with no mark means an inactive call. No stated cut-off is given here; in the data, active means normalized growth mostly below about 0.91 (no sharp cut-off); inconclusive means no clear call, values can overlap the other calls; inactive means mostly above about 0.92.

Assay: chemical genetic growth profiling, strain panel (AID 1159580);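 further: tested at 20 µM; growth read once vehicle control cultures reached saturation at 30 °C; 1 = growth at the plate median or of vehicle wells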
Conditions: growth OD

C[C@H]1[C@H](C)CC[C@]2(C(=O)O)CC[C@]3(C)C(=CCC4[C@@]5(C)C[C@@H](O)[C@H](O)[C@@](C)(CO)C5[C@H](O)C[C@]43C)[C@H]12 (stereo partly drawn)
normalized growth (S. cerevisiae deletion strains, locus YJR066W, strain TOR1, stronger effect = lower value): 0.909
normalized growth (S. cerevisiae deletion strains, locus YKL009W, strain mrt4, stronger effect = lower value): 1.55 [resistant] (active)
normalized growth (S. cerevisiae deletion strains, locus YKL068W, stronger effect = lower value): 1.23 [resistant] (active)
normalized growth (S. cerevisiae deletion strains, locus YKL085W, strain MDH1 (second series), stronger effect = lower value): 1.3 [resistant] (active)
normalized growth (S. cerevisiae deletion strains, locus YKL085W, strain MDH1, stronger effect = lower value): 1.3 [resistant] (active)
normalized growth (S. cerevisiae deletion strains, locus YKL160W, strain elf1, stronger effect = lower value): 0.958
normalized growth (S. cerevisiae deletion strains, locus YKR001C, strain vps1, stronger effect = lower value): 0.855 (active)
normalized growth (S. cerevisiae deletion strains, locus YKR026C, strain gcn3, stronger effect = lower value): 0.962
normalized growth (S. cerevisiae deletion strains, locus YKR091W, strain srl3, stronger effect = lower value): 0.965
normalized growth (S. cerevisiae deletion strains, locus YLL001W, strain dnm1, stronger effect = lower value): 0.964
normalized growth (S. cerevisiae deletion strains, locus YLL026W, stronger effect = lower value): 0.97
normalized growth (S. cerevisiae deletion strains, locus YLL041C, strain sdh2, stronger effect = lower value): 0.966
normalized growth (S. cerevisiae deletion strains, locus YLR027C, strain aat2, stronger effect = lower value): 0.96
normalized growth (S. cerevisiae deletion strains, locus YLR039C, strain RIC1, stronger effect = lower value): 0.799
normalized growth (S. cerevisiae deletion strains, locus YLR058C, strain SHM2, stronger effect = lower value): 0.993
normalized growth (S. cerevisiae deletion strains, locus YLR102C, strain apc9, stronger effect = lower value): 0.976
normalized growth (S. cerevisiae deletion strains, locus YLR113W, strain HOG1, stronger effect = lower value): 0.673 (active)
normalized growth (S. cerevisiae deletion strains, locus YLR221C, strain rsa3, stronger effect = lower value): 0.922
normalized growth (S. cerevisiae deletion strains, locus YLR258W, strain gsy2, stronger effect = lower value): 0.968
normalized growth (S. cerevisiae deletion strains, locus YLR262C, strain YPT6 (second series), stronger effect = lower value): 0.919
normalized growth (S. cerevisiae deletion strains, locus YLR262C, strain YPT6, stronger effect = lower value): 0.872
normalized growth (S. cerevisiae deletion strains, locus YLR268W, strain sec22, stronger effect = lower value): 0.932
normalized growth (S. cerevisiae deletion strains, locus YLR320W, strain mms22, stronger effect = lower value): 0.928
normalized growth (S. cerevisiae deletion strains, locus YLR330W, strain CHS5, stronger effect = lower value): 0.958
normalized growth (S. cerevisiae deletion strains, locus YLR342W, strain FKS1 (second series), stronger effect = lower value): 0.915
normalized growth (S. cerevisiae deletion strains, locus YLR342W, strain FKS1, stronger effect = lower value): 0.982
normalized growth (S. cerevisiae deletion strains, locus YLR357W, strain rsc2, stronger effect = lower value): 0.921
normalized growth (S. cerevisiae deletion strains, locus YLR370C, strain arc18, stronger effect = lower value): 0.967
normalized growth (S. cerevisiae deletion strains, locus YLR371W, strain rom2, stronger effect = lower value): 0.921
normalized growth (S. cerevisiae deletion strains, locus YLR384C, strain iki3, stronger effect = lower value): 0.964
normalized growth (S. cerevisiae deletion strains, locus YLR418C, strain cdc73, stronger effect = lower value): 0.901
normalized growth (S. cerevisiae deletion strains, locus YML016C, strain PPZ1, stronger effect = lower value): 0.99
normalized growth (S. cerevisiae deletion strains, locus YML032C, strain rad52, stronger effect = lower value): 0.959
normalized growth (S. cerevisiae deletion strains, locus YML120C, strain ndi1, stronger effect = lower value): 0.951
normalized growth (S. cerevisiae deletion strains, locus YML124C, strain tub3, stronger effect = lower value): 0.963
normalized growth (S. cerevisiae deletion strains, locus YMR058W, strain fet3, stronger effect = lower value): 0.972
normalized growth (S. cerevisiae deletion strains, locus YMR078C, strain ctf18, stronger effect = lower value): 0.979
normalized growth (S. cerevisiae deletion strains, locus YMR125W, strain sto1, stronger effect = lower value): 0.966
normalized growth (S. cerevisiae deletion strains, locus YMR129W, stronger effect = lower value): 0.962
normalized growth (S. cerevisiae deletion strains, locus YMR205C, strain PFK2, stronger effect = lower value): 0.909
normalized growth (S. cerevisiae deletion strains, locus YMR223W, strain ubp8, stronger effect = lower value): 0.905
normalized growth (S. cerevisiae deletion strains, locus YMR231W, strain pep5, stronger effect = lower value): 0.978
normalized growth (S. cerevisiae deletion strains, locus YMR307W, strain GAS1, stronger effect = lower value): 0.6
normalized growth (S. cerevisiae deletion strains, locus YNL067W, strain RPL9B, stronger effect = lower value): 0.942
normalized growth (S. cerevisiae deletion strains, locus YNL071W, strain lat1, stronger effect = lower value): 0.973
normalized growth (S. cerevisiae deletion strains, locus YNL183C, strain NPR1, stronger effect = lower value): 0.905
normalized growth (S. cerevisiae deletion strains, locus YNL209W, strain ssb2, stronger effect = lower value): 0.961
normalized growth (S. cerevisiae deletion strains, locus YNL233W, strain BNI4, stronger effect = lower value): 0.927
normalized growth (S. cerevisiae deletion strains, locus YNL248C, strain rpa49, stronger effect = lower value): 0.964
normalized growth (S. cerevisiae deletion strains, locus YNL250W, strain rad50, stronger effect = lower value): 0.98
normalized growth (S. cerevisiae deletion strains, locus YNL271C, strain bni1, stronger effect = lower value): 0.907 (active)
normalized growth (S. cerevisiae deletion strains, locus YNL298W, strain CLA4, stronger effect = lower value): 0.869 (active)
normalized growth (S. cerevisiae deletion strains, locus YNL307C, strain MCK1, stronger effect = lower value): 0.994
normalized growth (S. cerevisiae deletion strains, locus YNL322C, strain KRE1 (second series), stronger effect = lower value): 0.98
normalized growth (S. cerevisiae deletion strains, locus YNL322C, strain KRE1, stronger effect = lower value): 0.984
normalized growth (S. cerevisiae deletion strains, locus YNR049C, strain mso1, stronger effect = lower value): 0.987
normalized growth (S. cerevisiae deletion strains, locus YNR052C, strain pop2, stronger effect = lower value): 0.914 (active)
normalized growth (S. cerevisiae deletion strains, locus YOL006C, strain TOP1, stronger effect = lower value): 0.915
normalized growth (S. cerevisiae deletion strains, locus YOL012C, strain htz1): 0.605
normalized growth (S. cerevisiae deletion strains, locus YOL147C, strain pex11, stronger effect = lower value): 0.985
normalized growth (S. cerevisiae deletion strains, locus YOR001W, strain rrp6, stronger effect = lower value): 0.907
normalized growth (S. cerevisiae deletion strains, locus YOR061W, strain CKA2, stronger effect = lower value): 0.994
normalized growth (S. cerevisiae deletion strains, locus YOR069W, strain VPS5, stronger effect = lower value): 0.998
normalized growth (S. cerevisiae deletion strains, locus YOR070C, strain gyp1, stronger effect = lower value): 0.966
normalized growth (S. cerevisiae deletion strains, locus YOR080W, strain dia2, stronger effect = lower value): 0.967
normalized growth (S. cerevisiae deletion strains, locus YOR083W, strain WHI5, stronger effect = lower value): 0.954
normalized growth (S. cerevisiae deletion strains, locus YOR106W, strain vam3, stronger effect = lower value): 0.972
normalized growth (S. cerevisiae deletion strains, locus YOR136W, strain idh2, stronger effect = lower value): 0.931
normalized growth (S. cerevisiae deletion strains, locus YOR144C, strain elg1, stronger effect = lower value): 0.958
normalized growth (S. cerevisiae deletion strains, locus YOR184W, strain ser1, stronger effect = lower value): 0.946
normalized growth (S. cerevisiae deletion strains, locus YOR231W, strain MKK1, stronger effect = lower value): 0.982
normalized growth (S. cerevisiae deletion strains, locus YOR265W, strain rbl2, stronger effect = lower value): 0.98
normalized growth (S. cerevisiae deletion strains, locus YOR270C, strain vph1, stronger effect = lower value): 0.851
normalized growth (S. cerevisiae deletion strains, locus YOR290C, strain snf2, stronger effect = lower value): 0.971
normalized growth (S. cerevisiae deletion strains, locus YOR316C, strain cot1, stronger effect = lower value): 0.962
normalized growth (S. cerevisiae deletion strains, locus YPL051W, strain arl3, stronger effect = lower value): 0.959
normalized growth (S. cerevisiae deletion strains, locus YPL055C, strain LGE1, stronger effect = lower value): 0.938
normalized growth (S. cerevisiae deletion strains, locus YPL078C, strain atp4, stronger effect = lower value): 0.984
normalized growth (S. cerevisiae deletion strains, locus YPL106C, strain sse1, stronger effect = lower value): 0.895
normalized growth (S. cerevisiae deletion strains, locus YPL240C, strain hsp82, stronger effect = lower value): 0.953
normalized growth (S. cerevisiae deletion strains, locus YPL241C, strain CIN2, stronger effect = lower value): 1
normalized growth (S. cerevisiae deletion strains, locus YPL256C, strain CLN2, stronger effect = lower value): 0.958
normalized growth (S. cerevisiae deletion strains, locus YPR119W, strain clb2, stronger effect = lower value): 0.978
normalized growth (S. cerevisiae deletion strains, locus YPR141C, strain kar3, stronger effect = lower value): 0.974
normalized growth (S. cerevisiae deletion strains, locus YPR163C, strain tif3, stronger effect = lower value): 0.969
normalized growth (S. cerevisiae deletion strains, locus YPR167C, strain met16, stronger effect = lower value): 0.974
normalized growth (S. cerevisiae deletion strains, strain wtn01, stronger effect = lower value): 0.94
normalized growth (S. cerevisiae strains, strain wild type, stronger effect = lower value): 0.961
